Calls of active or inactive are those of the source. Rule for the calls: active = hit-call score of the fitted dose curve at least 0.9, where 1 is the maximum; inactive = score below 0.9.

The source of these data is PubChem BioAssay (EPA / NIEHS).

Settings in all cases: mRNA level, 48 h; actives raise or lower the signal
Read-out in assay [1]: Cytochrome P450 4A22 (Homo sapiens) (UniProt Q5TCH4)
Briefly: LTEA_HepaRG_CYP4A22: Life Technologies and Expression Analysis (LTEA) Assay for Cytochrome P450 4A22 (CYP4A22) using HepaRG (AID 2283495). The procedure, abridged:
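Gene expression measured by qRT-PCR against three housekeeping genes (ACTB, GAPDH, POLR2A), with gain or loss fitted relative to 0.5% DMSO vehicle. HepaRG cultures received 48 h chemical treatment, top concentration 100 uM, half-log steps, duplicate wells.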

Read-out in assay [2]: Cytochrome P450 7A1 (Homo sapiens) (UniProt P22680)
The assay is described as follows: LTEA_HepaRG_CYP7A1: Life Technologies and Expression Analysis (LTEA) Assay for Cytochrome P450 7A1 (CYP7A1) using HepaRG (AID 2283496). An outline of the steps:
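HepaRG, 48 h exposure, 8-pt half-log series from 100 uM, 0.5% DMSO vehicle, duplicates. Readout: TaqMan qRT-PCR mRNA vs three housekeeping genes; bidirectional curve fit against DMSO baseline.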

Read-out in assay [3]: Glutathione S-Transferase (GSTA2), GSTA2 (gene 2939)
Briefly: LTEA_HepaRG_GSTA2: Life Technologies and Expression Analysis (LTEA) Assay for Glutathione S-Transferase (GSTA2) using HepaRG (AID 2283497). An outline of the steps: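 qRT-PCR readout of GSTA2 transcript, normalized to three housekeeping genes, fitted bidirectionally against 0.5% DMSO baseline. Differentiated HepaRG cells received compound for 48 h at 8 concentrations (top 100 uM, half-log steps).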

Read-out in assay [4]: Glutamate-cysteine ligase catalytic (GCLC), GCLC (gene 2729)
Briefly: LTEA_HepaRG_GCLC: Life Technologies and Expression Analysis (LTEA) Assay for Glutamate-cysteine ligase catalytic (GCLC) using HepaRG (AID 2283498). An outline of the steps: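 HepaRG, 48 h exposure, 8-pt half-log series from 100 uM, 0.5% DMSO vehicle; TaqMan qRT-PCR for GCLC mRNA, housekeeping-normalized; bidirectional curve fit vs DMSO baseline.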

Read-out in assay [5]: Glutamate-cysteine ligase regulatory (GCLM), GCLM (gene 2730)
The assay is described as follows: LTEA_HepaRG_GCLM: Life Technologies and Expression Analysis (LTEA) Assay for Glutamate-cysteine ligase regulatory (GCLM) using HepaRG (AID 2283500). An outline of the steps:
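Endpoint is GCLM transcript level by qRT-PCR, normalized to three housekeeping genes, after 48 h chemical exposure of human HepaRG cells (0.5% DMSO vehicle, top 100 uM, half-log dilutions). Fitting was bidirectional relative to DMSO.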

Read-out in assay [6]: Glutathione S-transferase M3 (GSTM3), GSTM3 (gene 2947)
The assay is described as follows: LTEA_HepaRG_GSTM3: Life Technologies and Expression Analysis (LTEA) Assay for Glutathione S-transferase M3 (GSTM3) using HepaRG (AID 2283501). The procedure, abridged:
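GSTM3 transcript levels came from Fluidigm TaqMan qRT-PCR normalized to three housekeeping genes, fitted in both directions against DMSO. HepaRG cultures received chemicals for 48 h in serum-free induction medium (0.5% DMSO), 8 half-log concentrations up to 100 uM, duplicate.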

Read-out in assay [7]: Heat shock 70 kDa protein 1 (HSPA1A), gene 3303
The assay is described as follows: LTEA_HepaRG_HSPA1A: Life Technologies and Expression Analysis (LTEA) Assay for Heat shock 70 kDa protein 1 (HSPA1A) using HepaRG (AID 2283502). The procedure, abridged: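 Cells were plated and cultured for 48 h, then switched to serum-free induction medium. Chemicals were added at eight half-log concentrations up to 100 uM for 48 h. RNA was then isolated and HSPA1A measured by qRT-PCR with bidirectional curve fitting against DMSO.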

Read-out in assay [8]: Hypoxia-inducible factor 1-alpha (Homo sapiens) (UniProt Q16665)
The assay is described as follows: LTEA_HepaRG_HIF1A: Life Technologies and Expression Analysis (LTEA) Assay for Hypoxia-inducible factor 1 (HIF1A) Trancription factor using HepaRG (AID 2283503). An outline of the steps: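 HIF1A transcript level read by qRT-PCR (ACTB, GAPDH, POLR2A normalization) after 48 h chemical exposure of HepaRG cultures. Eight half-log concentrations, top 100 uM, 0.5% DMSO vehicle, duplicates; bidirectional curve fit against DMSO baseline.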

Read-out in assay [9]: 3-Hydroxy-3-Methylglutaryl-CoA Synthase 2 (HMGCS2), HMGCS2 (gene 3158)
The assay is described as follows: LTEA_HepaRG_HMGCS2: Life Technologies and Expression Analysis (LTEA) Assay for 3-Hydroxy-3-Methylglutaryl-CoA Synthase 2 (HMGCS2) using HepaRG (AID 2283504). The procedure, abridged:
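Readout is HMGCS2 transcript by qRT-PCR, housekeeping-normalised (ACTB/GAPDH/POLR2A) and fitted bidirectionally against 0.5% DMSO. Differentiated HepaRG cells received chemicals 48 h, duplicate wells, eight half-log concentrations topping at 100 uM.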

Read-out in assay [10]: HGF (gene 3082)
The assay is described as follows: LTEA_HepaRG_HGF: Life Technologies and Expression Analysis (LTEA) Assay for Hepatocyte Growth Facto (HGF) using HepaRG (AID 2283505). The procedure, abridged: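 HGF transcript was quantified by TaqMan qRT-PCR against three housekeeping genes after 48 h treatment of HepaRG cells. Exposure ran in duplicate over eight half-log steps topping at 100 uM in 0.5% DMSO vehicle.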

Read-out in assay [11]: Insulin Like Growth Factor 1 (IGF1), IGF1 (gene 3479)
Briefly: LTEA_HepaRG_IGF1: Life Technologies and Expression Analysis (LTEA) Assay for Insulin Like Growth Factor 1 (IGF1) using HepaRG (AID 2283506). The procedure, abridged:
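Cells are thawed, plated and cultured 48 h, then exposed in duplicate to chemical (highest 100 uM, half-log steps, 0.5% DMSO) for another 48 h. Total RNA is analysed by Fluidigm qRT-PCR for IGF1 expression relative to vehicle.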

Read-out in assay [12]: Intercellular Adhesion Molecule 1 (ICAM1), ICAM1 (gene 3383)
Briefly: LTEA_HepaRG_ICAM1: Life Technologies and Expression Analysis (LTEA) Assay for Intercellular Adhesion Molecule 1 (ICAM1) using HepaRG (AID 2283507). An outline of the steps: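 ICAM1 transcript levels measured by qRT-PCR, normalized to three housekeeping genes (ACTB, GAPDH, POLR2A), after 48 h chemical exposure of HepaRG cells. Duplicate eight-point half-log series from 100 uM in 0.5% DMSO; gain or loss fitted against vehicle.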

Read-out in assay [13]: Insulin-like growth factor-binding protein 1 (IGFBP1), IGFBP1 (gene 3484)
Briefly: LTEA_HepaRG_IGFBP1: Life Technologies and Expression Analysis (LTEA) Assay for Insulin-like growth factor-binding protein 1 (IGFBP1) using HepaRG (AID 2283508). The procedure, abridged: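 Read-out is qRT-PCR transcript level normalized to three housekeeping genes, fitted in both directions against 0.5% DMSO. Differentiated HepaRG cells received eight half-log concentrations (top 100 uM) in duplicate for 48 h in serum-free induction medium.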

Read-out in assay [14]: Interleukin 6 (IL6), IL6 (gene 3569)
Briefly: LTEA_HepaRG_IL6: Life Technologies and Expression Analysis (LTEA) Assay for Interleukin 6 (IL6) using HepaRG (AID 2283509). The procedure, abridged:
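qRT-PCR read-out of IL6 transcript, normalized to three housekeeping genes, after 48 h chemical exposure of HepaRG cells; 8-point half-log series, top 100 uM, 0.5% DMSO vehicle. Bidirectional curve fitting against DMSO baseline.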

Read-out in assay [15]: Interleukin 6 Receptor (IL6R), IL6R (gene 3570)
Briefly: LTEA_HepaRG_IL6R: Life Technologies and Expression Analysis (LTEA) Assay for Interleukin 6 Receptor (IL6R) using HepaRG (AID 2283510).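 For AC50: differentiated human HepaRG liver cells in serum-free induction medium.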 The procedure, abridged: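 Cells were thawed, plated and cultured 48 h, then medium was changed to serum-free induction medium. Chemicals were added in duplicate (100 uM top, half-log steps, 0.5% DMSO) for 48 h. Lysates were analyzed by qRT-PCR for IL6R expression.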

Read-out in assay [16]: Potassium channel subfamily K member 1 (KCNK1), KCNK1 (gene 3775)
Briefly: LTEA_HepaRG_KCNK1: Life Technologies and Expression Analysis (LTEA) Assay for Potassium channel subfamily K member 1 (KCNK1) using HepaRG (AID 2283511). An outline of the steps:
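HepaRG, 48 h exposure, 8-pt half-log series top 100 uM, 0.5% DMSO vehicle, duplicates. Readout: KCNK1 transcript by qRT-PCR (Fluidigm array), housekeeping-normalized; bidirectional curve fit relative to DMSO baseline.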

Read-out in assay [17]: Keratin 19 (KRT19), KRT19 (gene 3880)
The assay is described as follows: LTEA_HepaRG_KRT19: Life Technologies and Expression Analysis (LTEA) Assay for Keratin 19 (KRT19) using HepaRG (AID 2283512). An outline of the steps:
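KRT19 transcript measured by TaqMan qRT-PCR, referenced to three housekeeping genes, after HepaRG cells received test chemicals for 48 h. Eight half-log concentrations, top 100 uM, 0.5% DMSO vehicle; increases and decreases both fitted.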

Read-out in assay [18]: JUN Transcription Factor, JUN (gene 3725)
Briefly: LTEA_HepaRG_JUN: Life Technologies and Expression Analysis (LTEA) Assay for JUN Transcription Factor using HepaRG (AID 2283513). The procedure, abridged: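 Read-out is JUN transcript level by TaqMan qRT-PCR, normalized to ACTB, GAPDH and POLR2A, after 48 h chemical treatment of HepaRG cells. Concentration-response spanned eight half-log points up to 100 uM in 0.5% DMSO.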

Read-out in assay [19]: Lipase C (LIPC), LIPC (gene 3990)
Briefly: LTEA_HepaRG_LIPC: Life Technologies and Expression Analysis (LTEA) Assay for Lipase C (LIPC) using HepaRG (AID 2283514). The procedure, abridged: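 HepaRG, 48 h exposure, 8-pt half-log series from 100 uM in 0.5% DMSO, duplicates. Readout: LIPC mRNA by Fluidigm qRT-PCR, housekeeping-normalized (ACTB/GAPDH/POLR2A). Gain or loss fitted bidirectionally against DMSO baseline.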

Read-out in assay [20]: growth arrest and DNA damage 45 (GADD45G), GADD45G (gene 10912)
The assay is described as follows: LTEA_HepaRG_GADD45G: Life Technologies and Expression Analysis (LTEA) Assay for growth arrest and DNA damage 45 (GADD45G) using HepaRG (AID 2283499). The procedure, abridged:
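GADD45G transcript level by qRT-PCR (housekeeping-normalized: ACTB, GAPDH, POLR2A) after 48 h chemical treatment of a single HepaRG lot in serum-free induction medium; eight-point half-log series up to 100 uM in 0.5% DMSO, duplicates, up- or down-regulation scored.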

Hypoxia-inducible factor 1-alpha (Homo sapiens), sequence (Q16665 whole entry, looked up): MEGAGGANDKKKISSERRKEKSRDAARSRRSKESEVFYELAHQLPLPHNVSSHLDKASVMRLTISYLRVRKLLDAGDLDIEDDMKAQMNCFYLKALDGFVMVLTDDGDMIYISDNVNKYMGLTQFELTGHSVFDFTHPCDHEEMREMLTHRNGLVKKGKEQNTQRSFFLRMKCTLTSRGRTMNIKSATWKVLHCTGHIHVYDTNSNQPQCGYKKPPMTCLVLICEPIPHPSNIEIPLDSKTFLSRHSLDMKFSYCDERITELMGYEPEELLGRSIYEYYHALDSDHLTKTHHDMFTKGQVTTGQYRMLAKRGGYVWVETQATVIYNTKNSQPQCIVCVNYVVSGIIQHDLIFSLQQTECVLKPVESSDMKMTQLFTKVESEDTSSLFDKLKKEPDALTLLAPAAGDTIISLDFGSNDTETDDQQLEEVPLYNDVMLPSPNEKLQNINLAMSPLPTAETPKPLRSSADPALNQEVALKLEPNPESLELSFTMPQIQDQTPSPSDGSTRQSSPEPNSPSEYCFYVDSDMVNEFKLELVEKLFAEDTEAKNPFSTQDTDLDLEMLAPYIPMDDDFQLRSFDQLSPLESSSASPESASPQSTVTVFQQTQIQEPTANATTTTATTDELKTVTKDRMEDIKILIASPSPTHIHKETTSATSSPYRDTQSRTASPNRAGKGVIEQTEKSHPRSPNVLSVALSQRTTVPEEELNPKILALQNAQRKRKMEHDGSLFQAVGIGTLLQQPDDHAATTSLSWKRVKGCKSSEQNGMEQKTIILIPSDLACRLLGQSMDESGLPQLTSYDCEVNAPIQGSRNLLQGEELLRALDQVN

In the case of `CC(C)(C)c1cccc(C(C)(C)C)c1O`, the result in assay [1], in assay [2], in [3], in [4], in assay [5] and in assay [6] was inactive. The compound was called inactive in [7], in assay [8], in assay [9], in assay [10], in assay [11] and in assay [12]. Further, the call in [13], in assay [14], in [15], in assay [16], in assay [17] and in assay [18] was inactive. Further, the call in assay [19] was inactive.
Regarding `O=C(OCCOCCOC(=O)c1ccccc1)c1ccccc1`, the outcome in assay [1], in assay [2], in assay [3], in assay [4], in assay [20] and in assay [5] was inactive. Also, the compound was called inactive in assay [6], in assay [7], in [8], in [9], in assay [10] and in [11]. Moreover, the compound was called inactive in assay [12], in [13], in assay [15], in assay [16], in assay [17] and in assay [19].
Regarding `CCCCC(CC)COC(=O)CCCCC(=O)OCc1ccccc1` (centres undefined), the compound was called inactive in [1], in assay [2], in assay [3], in assay [4], in assay [20] and in assay [5]. Moreover, the compound was classed as inactive in assay [6], in [7], in assay [8], in assay [9], in assay [10] and in assay [11]. For the same compound, the call in assay [12], in [13], in assay [15], in assay [16], in assay [18] and in assay [19] was inactive.
Take `CCCCCCCCC(=O)O`: the result in assay [1], in [2], in assay [3], in [4], in assay [20] and in [5] was inactive. Moreover, the compound was called inactive in [6], in assay [7], in [8], in assay [9], in assay [10] and in [11]. The compound was classed as inactive in assay [12], in assay [13], in [15], in [16], in [18] and in assay [19].
Take `CC(O)CO` (centres undefined): the compound was classed as inactive in [1], in assay [2], in assay [3], in assay [4], in assay [20] and in assay [5]. Further, the compound was classed as inactive in [6], in assay [7], in [8], in assay [9], in assay [10] and in [11]. Further, the call in [12], in assay [13], in assay [15], in [16], in [18] and in assay [19] was inactive.
As for `CCc1ccc(CCOc2ccc(CC3SC(=O)NC3=O)cc2)nc1` (centres undefined), the AC50 was 84 µM (active) in assay [1]; 68.5 µM (active) in assay [2]; 78.1 µM (active) in [3]; 14.2 µM (active) in assay [4]; 68.3 µM (active) in assay [5]; 23.6 µM (active) in [7]. Besides, the AC50 in assay [9] is 85.2 µM (active); in [11] it was 64.9 µM (active); in assay [12], 50 µM (active); in assay [13] it was 82 µM (active); in [14] it was 88.8 µM (active); in assay [15], 63.5 µM (active). Moreover, the figures for the AC50 in assay [17] and in [19] were 31.3 µM (active) and 82 µM (active), respectively. Besides, the compound was classed as inactive in assay [6], in assay [8], in assay [10] and in [16].
